Assay results from PubChem BioAssay AID2315 (National Center for Advancing Translational Sciences (NCATS), 2010).
Among all 290,000 compounds or so, about 27,000 (9.3%) were called active. This is one part of a sample in which actives are shown more often than they occur. A number with no mark means an inactive call. No stated cut-off is given here; in the data, active means inhibition mostly above about 28% (no sharp cut-off); inactive means mostly below about 43%.

Experiment: A qHTS for Small Molecule Inhibitors of Shiga Toxin; further: 0% is about no effect
Conditions: Vero cells, Shiga toxin protein synthesis inhibition reporter; at 38.7 µM, stronger effect = higher value

Point of comparison: `O=C(CSc1ccc(-c2ccco2)nn1)Nc1cccc(F)c1`, inhibition 38.8%. Against it:
- CCN(CC)c1ccc(NC(=O)CCc2nnc3ccc(N4CCCCC4)nn23)c(C)c1 — lower, -1.98%
- Cc1[nH]c(C)c(S(=O)(=O)N2CCC(C)CC2)c1C(=O)N1CCCC1 — lower, -4.27%
- Cc1ccsc1-c1cc(C(=O)O)c2c(ccc3ccccc32)n1 — lower, 17.5%
- CN(Cc1c(F)cccc1Cl)S(=O)(=O)c1cccs1 — lower, 20.7%
- CC1CC(C)CN(c2ccc(S(=O)(=O)N3CCOCC3)cc2)C1 (stereo not drawn) — lower, 13.9%
- Cn1c(CC(=O)Nc2ccc(F)cc2)nnc1SCC(=O)NC1CCCCC1 — lower, -5.18%
- CN(C)c1ccnc(Nc2ccc(F)cc2)c1C#N — lower, 7.86%
- Cc1cccc(NC(=O)c2ccc(COc3ccccc3[N+](=O)[O-])o2)n1 — lower, 32.9%
- CC(=O)Cc1nsc(NC(=O)c2ccc(COc3ccc(C)cc3)o2)n1 — lower, -9.97%
- COc1ccc(CCNC(=O)NS(=O)(=O)c2ccc(C)cc2)cc1OC — lower, 4.27%
- CC(C)Cc1nnc(NC(=O)CN2C(=O)NC3(CCCCC3)C2=O)s1 — lower, -8.2%
- Cc1ccc(S(=O)(=O)NCC(=O)N2CCN(c3ccccn3)CC2)cc1 — lower, -5.02%
- Cc1ccc(N2C(=O)C3CC3C2=O)cc1 (stereo not drawn) — lower, 25.6%
- Cc1c(CN2CC[C@@H](N3CCN(c4ccccn4)CC3)[C@H](O)C2)[nH]c2ccc(F)cc12 — lower, -5.39%
- COc1cccc(C(=O)c2cc3ccc(O)cc3oc2=O)c1 — lower, 21.7%
- COc1ccc(-c2cc3ccc(OCc4nn[nH]n4)cc3oc2=O)cc1 — lower, 10.3%
- Cc1cc2oc(=O)cc(CN(C)Cc3ccc(OC(F)F)cc3)c2cc1Cl — lower, 17.5%
- O=C(CCc1nnc2ccc(NCCCN3CCCC3=O)nn12)NCc1ccccc1Cl — lower, 20.3%
- COc1cc(Cl)c(C)cc1NC(=O)CN1CCCCCC1 — lower, 14.2%
- Cc1csc(NC(=O)CN2CCCCCC2)n1 — lower, -8.35%
- O=c1cc(Cl)c2ccccc2n1-c1ccccc1 — lower, -8.33%
- Cc1ccccc1NC(=O)c1cc(S(=O)(=O)Nc2cccc(C(=O)O)c2)ccc1Cl — lower, 24.3%
- O=C(NC1CC1)c1ccc2c(c1)NC(=O)c1ccccc1S2 — lower, 13.2%
- Fc1ccc(/C=N/n2c(COc3ccccc3)n[nH]c2=S)cc1 — lower, -5.88%
- COc1cc(-c2n[nH]c(=S)n2Cc2ccccc2)cc(OC)c1OC — lower, -7.08%
- COc1ccc(C)cc1Nc1n[n+](-c2ccccc2)c(-c2cccc(Cl)c2Cl)s1 — lower, -3.92%
- O=S(=O)(Nc1cccc(Oc2ccc(Cl)cc2)n1)c1ccc(F)cc1 — lower, 1.95%
- COc1ccc(-c2csc3ncnc(N4CCN(S(=O)(=O)c5ccccc5C#N)CC4)c23)cc1 — lower, -3.69%
- CCOC(=O)Cc1csc(NC(NC(=O)OCC)(C(F)(F)F)C(F)(F)F)n1 — lower, -12.7%
- CCOC(=O)Cc1csc(NC(=O)Nc2ccccc2)n1 — higher, 46.4%
- Fc1ccc(-c2ccc(CNCc3ccccn3)o2)cc1Cl — lower, 2.57%
- O=C(NCCOCc1ccc(Cl)cc1)c1ncn[nH]1 — lower, 10.4%
- COc1ccc(Cl)cc1CSc1ncn[nH]1 — lower, 4.03%
- COc1ccc(CCNc2nc3ccc(C)cc3n3cnnc23)cc1OC — lower, 4.18%
- CCn1c(=O)n(CC)c2cc(N3CCCC3)c(NC(=O)c3ccccc3Br)cc21 — lower, -6.78%
- Cc1cc(S(=O)(=O)N2CCOCC2)ccc1OCC(=O)N1CCOCC1 — lower, 26.1%
- Cc1ccc(OCCCC(=O)NC(C)c2ccccc2)c(C)c1 (stereo not drawn) — lower, 7.36%
- COc1c(O)c2c(=O)cc(OC)c3c4c(OC)cc(=O)c5c(O)c(OC)c6c(c(c1C[C@@](C)(O)[C@H]6C(C)=O)c23)c54 — lower, 10.8%
- CCOc1ccccc1NC(=O)C1CCCN(S(=O)(=O)c2ccccc2)C1 (stereo not drawn) — lower, -4.05%
- FC(F)(F)c1nnc2c3ccccc3c(Cl)nn12 — lower, 5.58%
- Cc1cccc(C)c1NC(=O)COC(=O)c1ccccc1O — lower, -4.8%
- COc1ccc(C(=O)N2CCCCC2C(=O)Nc2ccc(-n3nc(C)cc3C)cc2)o1 (stereo not drawn) — lower, -7.96%
- CCC(=O)OCCNc1nc(-c2ccccc2)nc2ccccc12 — lower, -14.7%
- CCOC(=O)c1c(N)nn(C(=O)c2ccccc2)c1-c1ccccc1 — lower, -3.34%
- COc1ccc(/C=C/c2c(-c3cccc(C)c3)oc3ccc(-c4ccc5c(c4)OCO5)cc23)cc1 — lower, -4.7%
- Fc1ccc(COc2cccc(-c3n[nH]c(=S)o3)c2)cc1 — lower, 2.21%
- Fc1cccc(Cl)c1COc1ccc(-c2nnco2)cc1 — lower, 30.1%
- O=C(Oc1cccnc1)c1cc2ccccc2oc1=O — lower, 1.26%
- O=C(NCc1cccnc1)c1cccc(-c2cc3ccccc3oc2=O)c1 — lower, 13.7%
- COc1cc(CNCc2ccc3c(c2)OCO3)c([N+](=O)[O-])cc1OC — lower, 16.9%
- CCOC(=O)N1CCN(S(=O)(=O)c2ccc(-n3cnnn3)cc2)CC1 — lower, 5.66%
- COc1cc(NC(=O)CSc2ccc(-c3cccnc3)nn2)cc(OC)c1 — lower, 15.3%
- Cc1ccc(CN2CCCOCCS2(=O)=O)cc1 — lower, -6.69%
- CC(CCc1ccccc1)NC(=O)c1cnc(Cl)c(Cl)c1 (stereo not drawn) — lower, 3.47%
- CC(=O)c1cccc(OCc2cc(C(=O)NC(C)Cc3cccnc3)no2)c1 (stereo not drawn) — lower, 36.9%
- CCOc1cc(C(=O)O)ccc1OCCOc1ccccc1 — lower, 2.96%
- Cc1ccc(CN(CC(=O)NC2CCCCC2)C(=O)c2csnn2)cc1 — lower, -2.02%
- CC1CCN(C(=O)/C(=C\c2ccccc2F)NC(=O)c2ccccc2)CC1 — lower, -2.65%
- CC1CCN(C(=O)/C(=C\c2ccccc2)NC(=O)c2ccccc2)CC1 — lower, 5.08%
- O=S(=O)(c1ccccc1)c1nc(-c2ccccc2)oc1NCCCN1CCOCC1 — lower, -13.1%
- O=C(Nc1ccc(CN2CCOCC2)cc1)c1cc(Cl)ccc1Cl — lower, -2.33%
- CC(O)C(NS(=O)(=O)c1ccc(Cl)cc1)C(=O)OCc1cc([N+](=O)[O-])cc2c1OCOC2 (stereo not drawn) — lower, -12.1%
- O=C(CN1CCN(c2ccc(Cl)cc2)CC1)c1ccccc1 — lower, 12.6%
- CC1CN(S(=O)(=O)c2cccc(C(F)(F)F)c2)CN1C(=O)N1CCOCC1 (stereo not drawn) — lower, 29.9%
- O=C(N/N=C/c1cc([N+](=O)[O-])ccc1O)/C(=C\c1cccs1)NC(=O)c1ccccc1 — lower, -4.29%
- Nc1nnnn1/N=C/c1cc([N+](=O)[O-])ccc1O — lower, 19.7%
- CCNC(=S)N(CCN(CC)CC)Cc1cc2cc3c(cc2[nH]c1=O)OCCO3 — lower, 37.5%
- O=C(CSc1ncccn1)N1CCCC1 — lower, 15.5%
- Cn1c(SCC(=O)N2CCCC2)nnc1-c1cccs1 — lower, 19.8%
- O=C(CSCc1ccc(Cl)cc1)N1CCN(Cc2ccc3c(c2)OCO3)CC1 — lower, 1.49%
- O=C(CN1CCN(c2ccc(Cl)cc2)CC1)N1CCCC1 — lower, -2.98%
- COc1ccc(-c2c(NC(=O)c3ccco3)oc3ccc(Cl)cc3c2=O)cc1 — lower, -2.04%
- O=S(=O)(NC1CCCC1)c1ccc(-n2cnnn2)cc1 — lower, -3.47%
- COc1ccc(C=C(C#N)C#N)c(CSc2ccccn2)c1 — lower, -2.53%
- COc1ccc(C(=O)N[C@H](C(=O)NCc2ccccc2)C(C)C)cc1 — lower, 2.84%
- CCN(CC(=O)NCc1cccs1)C(=O)c1cccc(S(=O)(=O)Nc2ccccc2OC)c1 — lower, 25.8%
- COc1ccccc1C(=O)Nc1ccc(OCc2nnc3c4ccccc4c(C)nn23)cc1 — lower, 6.17%

For `CC(C)c1ccc(Nc2ncccc2C#N)cc1`, the inhibition was 52.3% (active).
In the case of `CCOc1ccc(OCc2ccc(C(=O)Nc3cccc(C)n3)o2)cc1`, the inhibition is reported as 42% (active).
For `Cc1ccc(N2CCN(c3ccc(C)cc3)C2c2ccccn2)cc1`, the inhibition was 57.4% (active).
In the case of `O=c1oc2cc(O)ccc2cc1-c1ccc(F)cc1`, the inhibition is reported as 70% (active).
For `Cc1cc(C)c(NC(=O)CN2CCCCCC2)c(C)c1`, the inhibition was 83.4% (active).
In the case of `C/C(=N\Nc1cccc(C(=O)O)c1)c1ccc2c(c1)Nc1ccccc1S2`, the inhibition is reported as 77.7% (active).
In the case of `COc1cc(/C=N/n2c(C)n[nH]c2=S)ccc1OCc1ccccc1`, the inhibition is reported as -16.6% (active).
In the case of `CCOC(=O)Cc1csc(NC(=O)C(C)(C)C)n1`, the inhibition is reported as 86.2% (active).
In the case of `O=C(/C=C/Sc1ncn[nH]1)c1ccc(Cl)cc1`, the inhibition is reported as 32.3% (active).
For `Cc1ccc(OCCCC(=O)N2CCOCC2)c(C)c1`, the inhibition was 88.9% (active).
In the case of `CCOC(=O)c1c(C)nc(-c2ccccc2)nc1NC(=O)C(C)C`, the inhibition is reported as 38.3% (active).
For `Fc1ccc(COc2ccc(-c3nnco3)cc2)cc1`, the inhibition was 63.9% (active).
With `Nc1ncc(-c2cc3ccccc3oc2=O)s1` the inhibition was 85% (active).
For `O=C(CSc1ccc(-c2ccccn2)nn1)Nc1ccccc1`, the inhibition was 47% (active).
With `Cc1cccnc1CC(C)NC(=O)c1cc(COc2cncc(Cl)c2)on1` (stereo not drawn) the inhibition was 47.9% (active).
With `CC1CCN(C(=O)CCNC(=O)c2ccccc2)CC1` the inhibition was 43.4% (active).
In the case of `Nc1ccccc1SCc1cc([N+](=O)[O-])cc2c1OCOC2`, the inhibition is reported as 62% (active).
In the case of `O=[N+]([O-])c1ccc(O)c(/C=N/Nc2ccccc2[N+](=O)[O-])c1`, the inhibition is reported as 33.7% (active).
In the case of `O=C(CSCc1ccc(Cl)cc1)N1CCCCC1`, the inhibition is reported as 91.4% (active).
With `O=C(CSCc1cccs1)N1CCCC1` the inhibition was 55.4% (active).
